# Assay results from PubChem BioAssay AID485346 (Sanford-Burnham Center for Chemical Genomics, 2010).
# Out of some 330,000 compounds screened, about 10,000 (3%) were called active.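 The calls were made as follows: active = inhibition of at least 50% at 8 µM in the primary screen; inactive = the rest.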 For the sample, actives were picked, then their nearest neighbours and some compounds at random.
# Molecular target: Protein Mdm4 (Homo sapiens) + E3 ubiquitin-protein ligase Mdm2 (Homo sapiens) (UniProt O15151+Q00987)
# Sequence (O15151 whole entry, looked up): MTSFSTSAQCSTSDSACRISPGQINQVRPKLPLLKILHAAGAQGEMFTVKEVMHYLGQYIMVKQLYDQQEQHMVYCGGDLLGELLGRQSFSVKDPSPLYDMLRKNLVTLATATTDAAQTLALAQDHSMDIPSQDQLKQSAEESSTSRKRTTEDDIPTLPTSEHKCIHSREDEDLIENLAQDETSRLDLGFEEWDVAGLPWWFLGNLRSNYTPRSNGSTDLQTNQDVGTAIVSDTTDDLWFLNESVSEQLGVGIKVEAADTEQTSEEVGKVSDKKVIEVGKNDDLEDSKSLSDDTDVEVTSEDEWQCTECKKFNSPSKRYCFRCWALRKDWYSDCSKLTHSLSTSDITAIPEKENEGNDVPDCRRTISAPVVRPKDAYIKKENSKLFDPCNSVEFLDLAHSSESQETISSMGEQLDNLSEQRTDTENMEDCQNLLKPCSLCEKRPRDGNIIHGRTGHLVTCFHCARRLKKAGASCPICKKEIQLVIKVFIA
# Sequence (Q00987 whole entry, looked up): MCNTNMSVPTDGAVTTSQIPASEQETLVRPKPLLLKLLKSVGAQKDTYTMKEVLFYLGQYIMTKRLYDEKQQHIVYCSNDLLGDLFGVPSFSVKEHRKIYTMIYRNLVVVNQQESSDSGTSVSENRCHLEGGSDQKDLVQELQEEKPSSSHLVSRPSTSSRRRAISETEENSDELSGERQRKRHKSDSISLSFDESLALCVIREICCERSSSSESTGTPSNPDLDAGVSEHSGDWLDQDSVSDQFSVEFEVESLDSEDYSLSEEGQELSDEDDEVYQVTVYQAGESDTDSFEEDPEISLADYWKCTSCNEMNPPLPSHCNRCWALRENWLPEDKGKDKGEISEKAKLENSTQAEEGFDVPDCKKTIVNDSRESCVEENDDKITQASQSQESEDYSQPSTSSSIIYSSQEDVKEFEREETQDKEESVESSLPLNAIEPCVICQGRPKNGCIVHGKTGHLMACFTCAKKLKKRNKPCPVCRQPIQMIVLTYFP
# Experiment: inhibitors of human Mdm2-MdmX association, primary screen, cell-based, luminescence, split luciferase, SaOS-2, uHTS (AID 485346)
# Settings: SaOS-2 split-luciferase Mdm2/MdmX complementation, at 8 µM, stronger effect = higher value
row,SMILES,inhibition
1,CCOC(=O)C(C)n1nc(-c2ccccc2)c2ccccc2c1=O (configuration not stated),7.24% (inactive)
2,CC[n+]1cc(C)ccc1/C=C/c1ccc(N(C)C)cc1,81.1% (active)
3,Cc1ccc(-c2ccc(=O)n(Cc3ccc(F)cc3Cl)n2)cc1,-15.3% (inactive)
4,CC1=C(C/C=C(\C)CCCC(C)CCCC(C)CCCC(C)C)C(=O)c2ccccc2C1=O (configuration not stated),-7.28% (inactive)
5,O=C1C(C=NCC2CCCO2)=C(O)c2ccccc21 (configuration not stated),-17% (inactive)
6,O=C(NCc1cccnc1)c1ccccc1NC(=O)c1c(F)cccc1F,12.2% (inactive)
7,NNC(=O)c1nnn(-c2nonc2N)c1CN1CCCC1,4.39% (inactive)
8,O=C(Nc1ccccn1)C1CCN(S(=O)(=O)c2ccccc2)CC1,-12.4% (inactive)
9,Cc1ccc2c(Cl)c(C(=O)Nc3nn[nH]n3)sc2c1,16.7% (inactive)
10,c1ccc2c(c1)C(=NC1CCCCC1)NC2=NC1CCCCC1,94.3% (active)
11,CNC(=O)NC(=O)C(OC(=O)c1cccc(S(=O)(=O)N2CCCCC2)c1)c1ccccc1 (configuration not stated),-21.4% (inactive)
12,Cc1nnc(N/N=C/C2CC=CCC2)[nH]c1=O (configuration not stated),12.6% (inactive)
13,CC(=O)Nc1ccc(S(=O)(=O)Nc2cc(C)cn(Cc3ccc(C)cc3)c2=O)cc1,17.7% (inactive)
14,CCCCNc1c(-c2ccc(OC)c(Sc3ccc(OC)cc3)c2)nc2ccc(Cl)cn12,41.1% (inactive)
15,CCOc1ccc(CCNC(=O)CSc2cc(=O)n(C)c3ccc(Cl)cc23)cc1OCC,4.16% (inactive)
16,CCC12CN3CC(CC)(CN(C1)C31C(=O)N(C)c3ccc(C)cc31)C2=O (configuration not stated),5.2% (inactive)
17,c1ccc(-c2cc3c(NCC4COc5ccccc5O4)ncnc3s2)cc1 (configuration not stated),31.6% (inactive)
18,Cc1c(C#N)c(NC(=O)c2ccccc2)n(Cc2ccccc2)c1C,29.1% (inactive)
19,O=C(COC(=O)/C=C/c1cn(-c2ccccc2)nc1-c1cccnc1)Nc1ccc(Cl)cc1Cl,61.3% (active)
20,Cc1ccc(S(=O)(=O)N2CCCCC2)cc1NC(=O)CCNC(=O)c1ccccc1,-6.37% (inactive)
21,N/C(=N\OC(=O)c1ccc2c(c1)OCO2)c1ccc(Br)cc1,84.4% (active)
22,COc1ccc(-c2n[nH]c(C)c2-c2ccc(OC)c(OC)c2)c(O)c1,62.5% (active)
23,CCOc1cc(N2CCOCC2)c(OCC)cc1NC(=O)c1cc(C)nc2ccccc12,-16.5% (inactive)

row,SMILES,inhibition
1,CC(=O)c1ccc(OCCCC(=O)Nc2ccc(C)c(S(=O)(=O)N3CCOCC3)c2)cc1,13.1% (inactive)
2,Cc1ccc(-n2cnc3ncnc(-c4ccccc4)c32)cc1,6.32% (inactive)
3,Cc1cc(C(=O)COC(=O)CCCN2C(=O)c3ccccc3C2=O)c(C)n1C,6.08% (inactive)
4,CC(=O)Nc1ccc(C(=O)/C=C/c2ccc[nH]2)cc1,1.87% (inactive)
5,Cc1cccc(CNS(=O)(=O)c2ccc(-c3cnc(C4CC4)o3)cc2)c1,35.8% (inactive)
6,FC(F)(F)Oc1ccc(-c2cn3cccnc3n2)cc1,-41.1% (inactive)
7,CCN(CC)CCC(c1ccc2c(c1)OCO2)c1c(OC)cc(OC)c2c(-c3ccccc3)cc(=O)oc12 (configuration not stated),76.1% (active)
8,CC(=O)Nc1ccc(NC(=O)C(NS(=O)(=O)c2ccc3c(c2)OCCO3)C(C)C)cc1 (configuration not stated),1.24% (inactive)
9,Cc1csc(NC(=O)C2CCN(S(=O)(=O)c3ccccc3)CC2)n1,-1.69% (inactive)
10,O=C(Nc1ccccc1Cc1ccccc1)c1ccc2c(c1)SC1=NS(=O)(=O)CCN12,20.2% (inactive)
11,O=C(Cc1ccccc1)N1N=C(c2ccncc2)CC1(O)C(F)(F)F (configuration not stated),13.3% (inactive)
12,CC(=NCc1ccco1)C1=C(O)c2ccccc2C1=O,-27.5% (inactive)
13,COC(=O)c1ccc(COC(=O)c2cnc(Cl)c(Cl)c2)cc1,0.646% (inactive)
14,COc1ccc(CCOC2OC(CO)C(OC(=O)/C=C/c3ccc(O)c(OC)c3)C(O[C@H]3O[C@@H](C)[C@H](O)[C@@H](O)[C@H]3O)C2O)cc1O (some centres not stated),-29.1% (inactive)
15,CCOC(=O)c1c(-c2cccc(C)c2)csc1NC(=O)c1c(-c2ccccc2)noc1C,94.3% (active)
16,CCN1C(=O)N[C@@H](c2ccccc2)C(C(=O)OC)=C1C,6.41% (inactive)
17,COc1cc(/C=N/NC(=O)c2ccoc2C)ccc1OCCN1CCCCC1,7.93% (inactive)
18,COC(=O)c1cc(NC(=O)c2nn(C)c(=O)c3ccccc23)cc(C(=O)OC)c1,51.2% (active)
19,CCN=c1sc(C(=O)Nc2ccccc2)c(C)n1CC,18.2% (inactive)
20,Cc1ncn2cc(-c3ccc(Cl)cc3Cl)[nH]c(=O)c12,7.48% (inactive)
21,CCCCN(CC(=O)Nc1cccc(S(=O)(=O)N2CCCC2)c1)Cc1nc2ccccc2c(=O)[nH]1,15.4% (inactive)
22,Cc1cc([N+](=O)[O-])nn1CC(=O)Nc1ccc(Cc2ccncc2)cc1,2.13% (inactive)
23,CCC1CCCCN1CCCNC(=O)Cn1nc(-c2ccccc2)ccc1=O (configuration not stated),5.14% (inactive)

row,SMILES,inhibition
1,O=C(Nc1ccc(Cl)cc1)Nc1nnc(/C=C/c2ccccc2)s1,84.4% (active)
2,O=C(NNc1ccccc1Cl)C(O)(c1cccc(C(F)(F)F)c1)c1cccc(C(F)(F)F)c1,94.5% (active)
3,CCCCCN(C(=O)CCC(=O)OCC(=O)NC1CCC(C)CC1)c1c(N)n(CCCC)c(=O)[nH]c1=O (configuration not stated),-18.6% (inactive)
4,CCc1ccc(C(=O)N2CCN(S(=O)(=O)c3sc(C(=O)O)c(C)c3C(=O)O)CC2)cc1,-9.23% (inactive)
5,Brc1ccccc1/C=N/Nc1nc2ccccc2o1,36.2% (inactive)
6,O=C(Nc1ccc(OC(F)(F)F)cc1)c1ccc2c(c1)no[n+]2[O-],19% (inactive)
7,N#C/C(=C\c1ccc(-c2cccc([N+](=O)[O-])c2)o1)C(=O)NCCN1CCOCC1,10.3% (inactive)
8,C=CCOCCN(C)C1=NS(=O)(=O)c2ccccc21,5.66% (inactive)
9,Cc1cc(C)nc(NC(=O)/C=C/c2ccc(Cl)cc2)n1,6.82% (inactive)
10,c1ccc2c(NCC3CCCO3)nc(-c3ccncc3)nc2c1 (configuration not stated),-16.8% (inactive)
11,COc1ccc(-c2cn[nH]c2-c2ccc(OC)cc2)cc1,63.5% (active)
12,CN(C)CC(O)COc1ccc(C(C)(C)c2ccc(OCC(O)CN(C)C)cc2)cc1 (configuration not stated),97.5% (active)
13,CCCCNC(=O)C(C)N(CCN(C)C)C(=O)CCCN1C(=O)NC(c2ccc(Cl)cc2)C(C(=O)OCc2ccccc2)=C1C (configuration not stated),84.8% (active)
14,Cc1ccccc1NC(=O)NNC(=O)OC(C)(C)C,20.7% (inactive)
15,Cc1noc(C)c1CCC(=O)N1CCCC(CO)(Cc2ccccc2)C1 (configuration not stated),-31.3% (inactive)
16,Cc1nc(N=C(N)N)nc2c(C)cccc12,75.4% (active)
17,CC(=O)NCCc1ccc(S(=O)(=O)Nc2ccc(C)c(S(=O)(=O)N3CCOCC3)c2)cc1,2.62% (inactive)
18,CC(Oc1ccc(Br)cc1)C(=O)NC1CCCCCC1 (configuration not stated),0.219% (inactive)
19,CC1CCCCC12NC(=O)N(CC(=O)OCc1c(F)cccc1Cl)C2=O (configuration not stated),2.6% (inactive)
20,Cc1cnc(C(=O)OCC(=O)Nc2ccc(Cl)cc2Cl)cn1,21.4% (inactive)
21,Cc1nc2ccccc2n1CC(=O)N/N=C/c1cccnc1,25.2% (inactive)
22,CCCCN1C(=S)NC[C@@H]1C(C)CC (some centres not stated),-2.44% (inactive)
23,COc1ccc2sc(-c3ccc(S(C)(=O)=O)cc3)c(C#Cc3cncn3C)c2c1,69.9% (active)

row,SMILES,inhibition
1,CN1CCN(S(=O)(=O)c2ccc(N3CCN(c4ccccc4O)CC3)c([N+](=O)[O-])c2)CC1,2.63% (inactive)
2,CNC[C@@H]1Oc2c(NS(C)(=O)=O)cccc2C(=O)N([C@@H](C)CO)C[C@H]1C,-13.4% (inactive)
3,COc1cccc(CNC(=O)c2n[nH]c3ccccc23)c1,-9.68% (inactive)
4,COC(=O)c1ccc(C2C3=C(Nc4nnnn42)c2ccccc2OC3)cc1 (configuration not stated),14.2% (inactive)
5,Cc1c(NC(=O)CSc2nnnn2-c2ccc(C(=O)O)cc2)c(=O)n(-c2ccccc2)n1C,11% (inactive)
6,COC(=O)c1c(NC(=O)COc2ccc(Cl)cc2Cl)sc2c1CC(C)(C)NC2(C)C,100% (active)
7,CN(C)c1ccc(/C=C/C(=O)c2ccc(C(C)(C)C)cc2)cc1[N+](=O)[O-],30.9% (inactive)
8,NC(=O)c1nsc(C(=O)N(CCCN2CCOCC2)C(C(=O)NC2CCCCC2)c2ccc(Cl)cc2)c1N (configuration not stated),-0.899% (inactive)
9,CC(C)(C)OC(=O)CNC(=O)c1[nH]cnc1C(=O)N[C@@H](Cc1ccccc1)C(=O)OCc1ccccc1,9.35% (inactive)
10,COc1cc(C2CC(=O)Oc3cc(OC)c(OC)c(OC)c32)cc(OC)c1OC (configuration not stated),-1.07% (inactive)
11,CCOC(=O)c1ccc2c(c1)nc(C)n2CC,-24.3% (inactive)
12,CCOC(=O)Cn1nnnc1C,15.3% (inactive)
13,Cc1ccc(/C=C2/SC(=S)N(CCC(=O)NCCCN3CCOCC3)C2=O)cc1,-3.05% (inactive)
14,Cc1ccc(-c2cn3cc(C)ccc3n2)cc1,89.4% (active)
15,CN(CCc1ccccn1)C(=O)CCC1CCCN(Cc2ccccc2OC(F)F)C1 (configuration not stated),-29.3% (inactive)
16,COc1ccc2nc(/N=C(\N)NC(=O)Nc3ccccc3)nc(C)c2c1,29% (inactive)
17,CCn1cc(CN2CCC(C(=O)Nc3cccc(-c4cccc(Cl)c4)c3)CC2)c(C)n1,86.6% (active)
18,CCC(C)c1ccccc1NC(=O)CN(C)CC(=O)Nc1ccccc1SC (configuration not stated),9.56% (inactive)
19,CCN(CC(=O)NCc1ccc(F)cc1)S(=O)(=O)c1ccc(Cl)s1,-3.24% (inactive)
20,CC(=O)Oc1ccc(-c2nc3c(C)cccc3c(=O)o2)cc1,15.5% (inactive)
21,COc1cc(OC)c2ccc(=O)oc2c1C(CCN1CCN(c2ccccc2)CC1)c1ccc2c(c1)OCO2 (configuration not stated),42.4% (inactive)
22,Cc1cccc(NS(=O)(=O)c2ccc(-c3cnc(C4CC4)o3)cc2)c1,65.1% (active)
23,Cc1ccc(NC(=O)c2nc[nH]c2C(=O)N[C@@H](CCCCNC(=O)OC(C)(C)C)C(=O)OC(C)(C)C)cc1,31.7% (inactive)
